From PubChem BioAssay
GDH-TPI counter-1: counter-screen for M. tuberculosis FBA inhibitors: GDH-TPI coupled enzymes; GDH-TPI coupled enzyme counterscreen, NADH absorbance; inhibition, % at 4.8 µM; 1.2% of 360,000 active; AID 588335; in the data active = inhibition above about 30%
Mtb FBA inh: Mtb fructose-bisphosphate aldolase inhibition; purified M. tuberculosis FBA, fluorescence read-out; 2.3% of 360,000 active; inhibition, % at 1 µM; AID 588726; P9WQA3
Target sequence (P9WQA3 whole entry, looked up): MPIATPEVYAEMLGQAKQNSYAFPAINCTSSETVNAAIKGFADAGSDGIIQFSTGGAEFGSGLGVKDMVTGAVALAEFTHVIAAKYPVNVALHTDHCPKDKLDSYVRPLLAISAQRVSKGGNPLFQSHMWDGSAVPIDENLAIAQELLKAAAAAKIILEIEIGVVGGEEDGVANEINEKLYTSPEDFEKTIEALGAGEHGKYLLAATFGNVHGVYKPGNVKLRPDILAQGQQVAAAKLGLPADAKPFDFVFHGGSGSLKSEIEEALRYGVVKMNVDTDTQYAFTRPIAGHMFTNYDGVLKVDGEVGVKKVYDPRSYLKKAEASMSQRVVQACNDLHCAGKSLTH
BH1578 lux ind: induces V. cholerae light production without autoinducers. V. cholerae BH1578 lux reporter, luminescence, 6 h. activation, % at 18.7 µM. 0.16% of 350,000 active; in the data active = activation mostly above about 9.7%, no sharp cut-off
3CLpro inhibitor: SARS-CoV 3CLpro protease inhibition; P0C6X7; recombinant SARS-CoV 3CLpro, quenched FRET peptide cleavage; inhibition, % at 6 µM; 0.14% of 290,000 active; in the data active = inhibition above about 12%
PrPC surface inh: cell surface PrPC inhibition, primary TR-FRET screen | inhibition, % at 13.8 µM | AID 720596 | 0.43% of 370,000 active | P04156 | TR-FRET read-out; in the data active = inhibition above about 24%
Mtb FBA inh conf: Mtb FBA inhibition, confirmed; shares compounds with Mtb FBA inh; purified M. tuberculosis FBA, fluorescence read-out; inhibition, % at 1 µM; 78% of 5,600 active
GDH-TPI counter-2: counter-screen for M. tuberculosis FBA inhibitors: GDH-TPI coupled enzyme inhibition; GDH-TPI coupled enzyme counterscreen, fluorescence; AID 652141; inhibition, % at 1 µM; 81% of 5,600 active; shares compounds with Mtb FBA inh; in the data active = inhibition above about 10%
GDH-TPI dose: counter-screen for M. tuberculosis FBA inhibitors: GDH-TPI dose response; shares compounds with Mtb FBA inh; GDH-TPI coupled enzyme assay, fluorescence, artifact counterscreen; IC50, µM; 79% of 170 active; call rule not given here
A number is an active result; i = inactive; nt = no result given; + = active, no number. Sampled rows, rich in hits. Any-hit rate of the full collection: about 3.9%. Cut-off read from the data, not from the text of the source, unless noted: active = inhibition above about 27%; inactive = the rest.

SMILES	GDH-TPI counter-1	Mtb FBA inh	BH1578 lux ind	3CLpro inhibitor	PrPC surface inh	Mtb FBA inh conf	GDH-TPI counter-2	others
COc1cccc(NC(=O)c2cc(-c3ccc(C)o3)nc3ccccc23)c1	i	i	i	i	i	nt	nt
COc1ccc(-c2c(C)oc3c(CN4CCN(C)CC4)c(O)ccc3c2=O)cc1	i	101.8	i	i	i	63.0	39.6
CCC(=O)Nc1cc2nn(-c3ccc(OC)cc3)nc2cc1C	i	66	i	i	i	39	28
Cc1cc(OC(C)C(=O)NCC(O)c2ccccc2)c2c3c(c(=O)oc2c1)CCC3 (stereo unspecified)	i	77	i	i	i	32	35
Cc1ccc(C)c(NC(=O)CN(C)C(=O)c2ccccc2OCc2c(C)noc2C)c1	i	i	i	nt	i	nt	nt
CCc1nc2ccc(C(=O)Nc3cc(-c4ccccc4)ccc3OC)cn2c1N(C)Cc1nccs1	i	i	i	nt	i	nt	nt
CCOC(=O)c1sc2cccc(F)c2c1N	i	103	i	i	i	+	198
CCOC(=O)[C@]12CCCCC/C=C\1N(CCc1ccc(Cl)cc1)C(=O)[C@H]2CC(=O)NCc1cccc(C(F)(F)F)c1	nt	nt	nt	nt	i	nt	nt
COC(=O)c1ccc(CNC(=O)Cn2cnc3c(SC)nc(N)nc32)cc1	i	i	i	nt	i	nt	nt
CCOC(=O)C1CCN(S(=O)(=O)c2ccc3c4c(cccc24)C(=O)N3)CC1	i	40.9	i	i	nt	+	+
O=C(CN1CCN(C(=O)c2c(F)cccc2F)CC1)Nc1ccccc1C(F)(F)F	i	i	i	i	i	nt	nt
CCOC(=O)c1cc(C#N)c(Nc2ccc(C)cc2)nc1C(F)(F)F	i	i	i	i	i	nt	nt
CCN(CC)C(=O)c1oc(=O)c2ccccc2c1-c1ccc(C)cc1	nt	nt	nt	nt	i	nt	nt
COc1ccc(-c2ccc(-c3nc4ccc(C)cn4c3NC3CCCCC3)cc2OC)cc1	i	54	i	nt	i	+	185
COc1ccc(C2=NN(c3nc(C(=O)O)cs3)C(O)(C(F)(F)F)C2)c(OC)c1 (stereo unspecified)	i	52.7	i	i	i	79.0	60.5
C(=N\Nc1ccc2nncn2n1)/c1ccco1	i	i	i	i	i	nt	nt
Nc1nc2nccc(-c3ccccn3)n2n1	i	39	i	i	i	+	+
COc1ccccc1CCn1cnc2c3cc(C)ccc3n(C)c2c1=O	i	46	i	i	i	+	+
c1ccc2c(Cn3ccnc3)cccc2c1	i	i	i	i	i	nt	nt
O=C(Nc1ccc(Cl)cn1)c1cc(S(=O)(=O)N2CCCCC2)ccc1Cl	i	77.2	i	i	i	i	i
Cc1ccc(CN(C)C(=O)c2cc(COc3cccc(C(F)(F)F)c3)on2)o1	i	i	i	i	i	nt	nt
CCCCc1cc(=O)oc2cc(OCC(=O)N3CCC(C(=O)O)(c4ccccc4)CC3)ccc12	i	i	i	i	i	nt	nt
Cc1cc(=O)oc2c(C)c(OC(=O)c3ccco3)ccc12	i	i	i	i	i	nt	nt
CCCN1C(=O)c2ccccc2NC1c1ccc(OC)cc1O (stereo unspecified)	i	58	i	i	i	i	i
Cc1cccc(C(=O)Nc2ccc3c(c2)C(=O)NC3=O)c1	i	45	i	i	i	i	i
SMILES	GDH-TPI counter-1	Mtb FBA inh	BH1578 lux ind	3CLpro inhibitor	PrPC surface inh	Mtb FBA inh conf	GDH-TPI counter-2	others
Fc1cccc2sc(Nc3nc4ccccc4s3)nc12	i	32	i	i	i	193	134
Cc1ccc2nc(-c3cccc(SC4CCCCC4)c3)c(NC3CCCCC3)n2c1	i	i	i	nt	i	nt	nt
Cc1cc(=O)oc2cc(OCC(=O)Nc3ccc(CN4CCOCC4)cc3)ccc12	i	i	i	i	i	nt	nt
c1ccc(-n2cc(CN3CCC(N4CCOCC4)CC3)c(-c3ccc4c(c3)OCO4)n2)cc1	i	36	i	i	i	55	66
O=C(CSc1ncccc1-c1nc2ccccc2[nH]1)NCc1ccco1	i	i	i	i	i	nt	nt
O=C1CC(c2ccc(F)cc2)Sc2nc(C34CC5CC(CC(C5)C3)C4)nn21 (stereo unspecified)	i	i	i	i	i	nt	nt
CN(C(=O)COC(=O)CCCN1C(=O)c2cccc3cccc(c23)C1=O)C1CCS(=O)(=O)C1 (stereo unspecified)	i	29	i	nt	i	144	100
Cc1ccc(S(=O)(=O)NN2C(=O)c3ccccc3NC2(C)C)cc1	i	36	i	i	i	+	+
COc1ccc2nc(NC(=O)CNS(=O)(=O)c3cccs3)sc2c1	i	i	i	i	i	nt	nt
COc1ccc(-c2nc(-c3ccccc3)c(-c3cccs3)[nH]2)cc1OC	i	49.5	i	i	i	i	i
COC(=O)c1ccccc1NC1CC(=O)N(c2c(C)cccc2C)C1=O (stereo unspecified)	i	89	i	i	i	+	+
CCN(CC)S(=O)(=O)c1cc(C(=O)OCC(=O)Nc2ccc(-c3nc4ccc(C)cc4s3)cc2)ccc1F	i	i	i	i	i	nt	nt
Cc1[nH]n2c(=O)c3c(nc2c1-c1ccc(F)cc1)CCCC3	i	i	i	i	i	nt	nt
Cc1ccc2nc(-c3ccc(NC(=O)CCN4C(=O)c5ccccc5C4=O)cc3)sc2c1	i	96.6	i	i	i	161.8	122.2
CC/C(C)=N/N1C(=O)c2ccccc2NC1(C)CC (stereo unspecified)	i	38	i	i	i	115	127
O=C(N/C(=C\c1cccc([N+](=O)[O-])c1)C(=O)N(CCO)CCO)c1ccco1	i	i	i	i	i	nt	nt
CCOC(=O)c1cn2c3c(c(F)c(F)cc3c1=O)SC(N1CCOCC1)=N2	nt	nt	nt	i	nt	nt	nt
O=C(CSc1nc2nc(-c3cccs3)cc(C(F)(F)F)c2c(=O)[nH]1)Nc1c(F)c(F)c(F)c(F)c1F	i	i	i	i	i	nt	nt
COc1ccc(-c2cc3nc(C)cc(C)n3n2)cc1	i	i	i	i	i	nt	nt
O=C(OCC(=O)N(Cc1ccccc1)Cc1ccccc1)c1ccccc1NCCO	i	95	i	nt	i	i	i
Oc1ccc(-c2nc(-c3ccc(O)c(O)c3)cs2)cc1	i	i	i	i	i	nt	nt
Cc1nn(-c2ccc(F)cc2F)c2c1-c1nc(N3CCCC3)ncc1CC2	i	30	i	i	i	+	+
CC(=O)Oc1ccc(C23c4ccccc4C2(OC(C)=O)c2cc(OC(C)=O)ccc23)cc1 (stereo unspecified)	i	71	i	nt	i	98	85
CC(C)C[C@H]1COc2cccc(NCCO)c2S(=O)(=O)N1	nt	nt	nt	nt	i	nt	nt
Cc1ccc(C(=O)N2CCN(S(=O)(=O)N3CCCCC3)CC2)cc1	i	i	i	i	i	nt	nt
CCOc1cc(/C=N/NC(=O)c2cc(-c3cccnc3)nc3ccccc23)ccc1O	51	108	i	i	i	i	i
Nc1nccc(/C=C/c2ccc(Cl)cc2)n1	i	30	i	i	i	84	49
Cc1nc2oc3c(NCC4CCCO4)ncnc3c2c2c1COC(C)(C)C2 (stereo unspecified)	i	102.2	i	i	i	+	185.2
O=C(c1ccc(C#Cc2ccccc2)o1)N1CCN(c2ccccn2)CC1	i	i	i	i	i	nt	nt
CCOC(=O)N1CCN(C(=O)Nc2cccc3ccccc23)CC1	i	31	i	i	i	170	156
